Most compounds without a hit are left out; they make up all but 9.3% or so of the library.
HCV inh = HCV inhibition; Huh7.5.1 HCVcc-Cre infection, luciferase reporter, 44 h; Potency, µM (top dose mostly 41.8 µM), usual class: inhibitors; 3.4% of 340,000 active; AID 651820
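Whole-lifecycle infectious HCVcc-Cre system; cells 1,000/well, compound then virus (~0.5 moi) added 4 h after plating, 44 h culture. Luciferase read 15 sec following 15 min substrate incubation, room temp.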
VACV mCherry inh = vaccinia inhibition (mCherry reporter); Vaccinia virus mCherry reporter infection, fluorescence; Potency, µM (doses to about 36.5 µM), usual class: inhibitors; 0.63% of 310,000 active; calls by dose curve; tested in A549 cells; further: nearly all actives have a fitted effect of over 35% in size
HCMV antiviral = blocks human cytomegalovirus replication | activity change, negative = inhibition, % at 57.5 µM | HFF cells, HCMV-luciferase reporter, 72 h; active compounds read low | 4.5% of 410,000 active; in the data active means activity change below about -60%; inconclusive means no clear call, values can overlap the other calls; inactive means above about -39%
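HFF cells seeded 16 h at 37C, treated with compounds, infected with luciferase-reporter HCMV at MOI 1 PFU/cell; luciferase read at 72 h post infection, normalized to buffer-only and Salinomycin controls.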
Sm TGR block = S. mansoni TGR enzyme inhibition; Q962Y6; purified TGR, DTNB reduction, TNB absorbance 405 nm; Potency, µM (highest dose often 114 µM), actives largely listed as inhibitors; 3% of 360,000 active; AID 485364; further: nearly all actives have a fitted effect of over 60% in size
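Kinetic colorimetric format: TGR-catalysed, NADPH-driven DTNB reduction monitored via TNB absorbance. Enzyme dispensed at 20 nM; compound exposure 15 min at room temperature before reaction start.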
VACV Venus inh = vaccinia inhibition (Venus reporter); Vaccinia virus Venus reporter expression, fluorescence; Potency, µM (series often up to 36.5 µM), most hits filed as inhibitors; 0.46% of 330,000 active; AID 720580; calls by dose curve; tested in A549 cells; further: nearly all actives have a fitted effect of over 30% in size
FMDV antiviral = antivirals against foot and mouth disease virus; FMDV antiviral cell-based qHTS; Potency, µM (titrated, usually from 57.9 µM), actives largely listed as inhibitors; 1.2% of 410,000 active; AID 1159524; calls by dose curve; tested in HEK293T cells; further: read-out not given here; nearly all actives have a fitted effect of over 45% in size
Hits are given with their value; 0 = inactive; ? = inconclusive; - = no result shown; [ ] = another dose, or the depositor's remark. Unless noted, the call rests on the fitted dose curve; in most records, active means well fitted curve in the direction sought with a large enough effect; inconclusive means small, poorly fitted or top-dose-only effect, or another doubt; inactive means no such curve, though single readings can be large; an effect the other way counts as inactive or inconclusive.

SMILES	HCV inh	VACV mCherry inh	HCMV antiviral	Sm TGR block	VACV Venus inh	FMDV antiviral
Cc1cc(C)c(S(=O)(=O)Nc2ccc(C(N)=O)cc2)c(C)c1	0	0	-84.4	0	0	0
Cc1cccc(S(=O)(=O)c2cn(Cc3ccc(F)cc3)c3cc(N4CCCCC4)c(F)cc3c2=O)c1	-	0	0	0	0	0
NS(=O)(=O)c1cc(C(=O)Nc2ccc3c(c2)OCCCO3)ccc1Cl	0	0	0	0	0	0
COc1ccc(-c2noc(CSc3nc(N)cc(=O)[nH]3)n2)cc1	25µM	0	0	0	0	0
CCOC(=O)c1sc2nc(N3CCCC3)c3c(c2c1N)CC(C)(C)OC3	?	-	0	0	-	0
Cc1cccc(Cn2nc(C(C)(C)C)cc2C(=O)Nc2ccc(F)cc2)c1	?	0[7.34 µM]	-93	0	0[7.34 µM]	?
Cc1sc2nc(C3CC3)nc(N3CCN(C(=O)c4ccc(F)cc4)CC3)c2c1C	?	0	-81.0	0	0	0
COc1ccc(C(=O)NCCS(=O)(=O)NCc2ccc(C)cc2)cc1	0	0	0	0	0	0
COC(=O)C(CN)c1c[nH]c2ccc(OC)cc12 (centres undefined)	-	-	-	-	-	0
CC(C)C(OC(=O)c1ccccc1)c1nccc2ccccc12 (centres undefined)	?	0	0	0	0	0
CN1C(=O)N(C)C2(C)CC1(C)N(C)C(=O)N2C	0	-	0	0	-	0
CCCn1c(SCC(=O)Nc2ccccc2C(=O)OC)nc2c1c(=O)n(C)c(=O)n2C	?	-	0	0	-	0
O=C(c1ccc(S(=O)(=O)NCc2ccco2)cc1)N1CCN(Cc2ccc3c(c2)OCO3)CC1	?	?	-68	0	0	0
O=C(c1cc(COc2cccc(C(F)(F)F)c2)on1)N1CCC(Oc2cccnc2)CC1	11.2µM	-	0	0	-	0
O=C(NC(c1ccccc1)c1cc(Cl)c2cccnc2c1O)c1cccnc1 (centres undefined)	0	-	-100	0	-	-
CC1=C(C(N)=O)C(c2cccs2)n2ncnc2N1 (centres undefined)	0	0	0	0	0	0
COc1ccc(C(=O)N2CCC3(CCN(Cc4ccccc4)CC3)CC2)cc1	-	-	-	-	-	0
CN(O)/C=N/C(=S)Nc1ccc(Cl)cc1Cl	0	-	?	0.562µM	-	0
CCOC(=O)C1C(=O)C=C(c2ccc(C)cc2)CC1c1ccc([N+](=O)[O-])cc1 (centres undefined)	?	0	-70.7	0	0	0
COc1ccc(-n2nnnc2CNC(=O)C(=O)c2c(C)[nH]c3ccccc23)cc1	0	0	0	0	0	0
CC1=CC2OC3CC4OC(=O)C=CC=CC(=O)OCCC(C)C(O)C(=O)OCC2(CC1)C4(C)C31CO1 (centres undefined)	-	-	-98	-	-	0
O=C(/C=C/c1ccccc1)Nc1ccc(CN2CCOCC2)cc1	0	-	0	0	-	0
CCN(CC)CCCNC(=O)C1CCN(C(=O)c2oc3cc4sc(N(C)C)nc4cc3c2C)CC1	?	-	0	0	-	0
Cc1ccc(NS(=O)(=O)c2c(C)[nH]c(C)c2C(=O)N2CCCC2)cc1Cl	0	0	0	0	0	0
O=C(C=Cc1ccco1)c1ccc([N+](=O)[O-])cc1	0	0	0	-	0	0
SMILES	HCV inh	VACV mCherry inh	HCMV antiviral	Sm TGR block	VACV Venus inh	FMDV antiviral
CCN(CC)c1nc2c(S(=O)(=O)c3ccccc3)nnn2c2ccc(Cl)cc12	-	?	-76.3	0	?	0
COc1ccc(-c2nn(-c3ccccc3)cc2/C=N/NS(=O)(=O)c2ccccc2)cc1	?	0	0	0	0	0
CC(C)C1Oc2ccccc2N(CC(=O)N(Cc2ccccn2)CC2CCCO2)C1=O (centres undefined)	0	-	0	0	-	0
C[N+]1(CC(=O)c2c3ccccc3cc3ccccc23)CCOCC1	-	0	-	-	0	-
C=CCn1c(Cc2ccccc2)nnc1SCc1nc2ccccc2c(=O)[nH]1	0	0	0	0	0	0
CCCOc1ccc(NC(=O)CC2C(=O)Nc3ccccc3N2CC(=O)N2CCCC2)cc1 (centres undefined)	0	-	-60	0	-	0
CC1=Nc2cccc3cccc(c23)N1	?	-	0	40µM	-	0
CC(Sc1nnnn1C)C(=O)Nc1cc(S(=O)(=O)N2CCCCC2)ccc1Cl (centres undefined)	0	0	0	0	0	0
CCOCCc1nn2c(=O)cc(CSCC(=O)Nc3cc(C)cc(C)c3)nc2s1	0	0	-62	0	0	0
COc1cccc2c1NC(C(=O)O)C1CC=CC21 (centres undefined)	0	0	-	7.1µM	0	0
Cc1c(C(=O)OCC2CCCO2)[nH]c2c1C(=O)CC(c1ccco1)C2 (centres undefined)	?	?	-	?	?	0
CC(C)c1nc(NCCO)c2nnn(Cc3ccccc3)c2n1	?	0	0	0	0	0
COc1cc(C(=O)N2CCCC(c3nc(-c4cccs4)no3)C2)cc(OC)c1OC (centres undefined)	0	-	0	0	-	0
Cc1ccc(C)c(Cn2c(=O)n(-c3ccc(Cl)cc3)c(=O)c3c4c(sc32)CCC4)c1	-	0	0	0	0	0
O=C1C(=O)N2C(=C1C(=O)N1CCCCCC1)c1ccccc1CC21CCCC1	0	0	-66.1	0	0	0
NNC(=O)CCN(Cc1ccco1)S(=O)(=O)c1ccc(Cl)cc1	0	-	-66.6	0	-	0
O=C(COC(=O)C1CC2C=CC1C2)NCc1ccc(F)cc1 (centres undefined)	0	0	0	0	0	0
Cc1ccc(Cn2c(SCC(=O)NCC3CCCO3)nc3ccsc3c2=O)cc1 (centres undefined)	8.91µM	0	0	0	0	0
COc1ccc(F)cc1S(=O)(=O)NCC(c1ccco1)S(=O)(=O)c1cccs1 (centres undefined)	-	0	-62.9	0.1µM	0	0
CC(=O)n1c(Cl)c(NC(=O)CCl)c2ccccc21	14µM	10µM	-98	?	?	32µM
Cc1ccccc1Cn1nnc2c(=O)[nH]c(C3CCCN(C(=O)c4ccc(C(C)(C)C)cc4)C3)nc21 (centres undefined)	-	0	0	0	0	?
CCOC(=O)c1c(-c2ccccc2)nnn1-c1nc(OCC)nc(N2CCCCC2)n1	6.31µM	0	?	0	0	?
Clc1ccc(Cl)c(OCCCCN2CCNCC2)c1	?	0	0	0	0	0
O=C(Nc1cccnc1)C12CC3CC(CC(C3)C1)C2	0	0	-64	0	0	0
CCCCCn1c(=N)c(S(=O)(=O)c2ccc(Cl)cc2)cc2c(=O)n3cccc(C)c3nc21	?	0	-	0	0	0
c1ccc(CN2CCN(c3nc(-c4ccccc4)nc(-n4ccnc4)n3)CC2)cc1	11.2µM	-	-	0	-	0
C[C@H](NC(=O)OC(C)(C)C)[C@@H](O)c1ccco1	-	0	-	-	0	-
COc1ccc(C2CC(=O)C(CS(=O)(=O)c3ccccc3)C(=O)C2)cc1 (centres undefined)	0	0	?	1µM	0	0

Screening data (PubChem BioAssay)
